{"source": "PubChem BioAssay (NCATS)", "note": "Results filed as inconclusive are left out. A number with no mark means an inactive call. The source made the active and inactive calls. The call rests on the fitted dose curve; in most records, active means well fitted inhibition curve with a large enough effect; inconclusive means small, poorly fitted or top-dose-only effect; inactive means flat fitted curve, though single readings scatter. Positions of bridges follow the written chain, without caps; N, C: chain ends. Non-standard residues stand in square brackets, D forms with d. Residues, ends and D or L forms follow the SMILES beside them. ξ: configuration not given here. *: point of attachment. Octanoyl(6-Me) = CCC(C)CCCCC(=O)*; ξThr(3R) = C[C@@H](O)C(N)C(=O)O; dDab = NCC[C@@H](N)C(=O)O; Dab = NCC[C@H](N)C(=O)O"}
{"test_system": "Zika virus NS2B-NS3 protease", "assay": "Primary screen GU AMC qHTS for Zika virus inhibitors (AID 1347154); further: nearly all actives have a fitted effect of over 70% in size; further: potency means the concentration at half of the fitted maximal effect;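 on activity change, negative = inhibition: 0% = no-inhibitor control and -100% = no-enzyme control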", "details": "Zika NS2B-NS3 unlinked protease, AMC fluorogenic substrate; series mostly up to 54.1 µM; activity change, negative = inhibition: at the top concentration", "outline": "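Fluorogenic AMC-substrate cleavage by noncovalent NS2B-NS3 protease complex (25 nM, pH 8.0 Tris buffer with Tween 20) followed for 15 minutes at room temperature (~20% conversion). Percent inhibition from ex340/em450 signal change, fitted by 4-parameter Hill equation.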"}
{"smiles": "Cc1cn([C@@H]2O[C@H](CO)[C@@H](O)[C@H]2F)c(=O)[nH]c1=O", "activity change, negative = inhibition": "-9.56%"}
{"smiles": "CC(C)N1[N]C(=C2C=c3cc(O)ccc3=N2)c2c(N)ncnc21", "activity change, negative = inhibition": "0.671%"}
{"smiles": "CCOC(=O)C=C[C@H](C[C@@H]1CCNC1=O)NC(=O)[C@@H](CC(=O)[C@@H](NC(=O)c1cc(C)on1)C(C)C)Cc1ccc(F)cc1", "activity change, negative = inhibition": "4.98%"}
{"smiles": "Cc1ccc2nc(NCCN)c3ncc(C)n3c2c1", "activity change, negative = inhibition": "16.7%"}
{"smiles": "O=C(c1ccc(F)cc1)N1CCC[C@H](c2nc(-c3ccc(F)cc3)no2)C1", "activity change, negative = inhibition": "6.17%"}
{"smiles": "C=CC(=O)N1CCc2ccc(-n3c(=O)ccc4cnc5ccc(-c6cnn(C)c6)cc5c43)cc21", "activity change, negative = inhibition": "2.74%"}
{"smiles": "COc1cc2c(cc1O)CCC1C2CC[C@@]2(C)C1CC[C@@H]2O", "note": "(stereo not given in full)", "activity change, negative = inhibition": "4.85%"}
{"smiles": "CC(N[C@H]1CCCC[C@H]1NC(=O)c1ccc(Cl)cc1)c1cccc2ccccc12", "note": "(stereo not given in full)", "activity change, negative = inhibition": "-1.14%"}
{"smiles": "Cc1cnc(Nc2ccc(N3CCN(C)CC3)cc2)nc1Nc1cccc(S(=O)(=O)NC(C)(C)C)c1", "activity change, negative = inhibition": "3.48%"}
{"smiles": "CN(N=O)C(=O)N[C@H]1C(O)OC(CO)[C@@H](O)[C@H]1O", "note": "(stereo not given in full)", "activity change, negative = inhibition": "8.04%"}
{"smiles": "Cc1cnn(C)c1C(=O)Nc1cc(Nc2ccc3c(C=Cc4ccccn4)n[nH]c3c2)ccc1F", "activity change, negative = inhibition": "5.61%"}
{"smiles": "C=CC(=O)Nc1cccc(Nc2nc(NC3CCC(N(C)C)CC3)nc3c2ncn3C(C)C)c1", "note": "(stereo not given)", "activity change, negative = inhibition": "1.64%"}
{"smiles": "COc1ccc(C[C@@H](C)[C@@H](C)Cc2ccc(OC)c(OC)c2)cc1OC", "activity change, negative = inhibition": "-4.56%"}
{"smiles": "COc1cccc2c1C(=O)c1c(O)c3c(c(O)c1C2=O)C[C@@](O)(C(C)=O)C[C@H]3O[C@H]1C[C@H](N)[C@H](O)[C@H](C)O1", "activity change, negative = inhibition": "-6.77%"}
{"smiles": "Cc1cc(-c2nnc3n2CCCCC3)c(C)n1-c1ccccc1", "activity change, negative = inhibition": "-3.36%"}
{"smiles": "COc1ccc(Nc2cc(-c3cnc(N)nc3)nc(N3CCOCC3)n2)cn1", "activity change, negative = inhibition": "-4.83%"}
{"smiles": "CC(C)N(CC[C@H](c1ccccc1)c1cc(CO)ccc1O)C(C)C", "activity change, negative = inhibition": "14.9%"}
{"smiles": "CCn1c(=O)c2c(nc(C=Cc3ccc(OC)c(OC)c3)n2C)n(CC)c1=O", "activity change, negative = inhibition": "-2.68%"}
{"smiles": "COc1cc2c(Nc3ccc(Cl)c(Cl)c3F)ncnc2cc1OCC1C[C@@H]2CN(C)C[C@H]2C1", "activity change, negative = inhibition": "-1.3%"}
{"smiles": "O=C1c2c(O)cccc2[C@@H]([C@@H]2O[C@H](CO)[C@@H](O)[C@H](O)[C@H]2O)c2cc(CO)cc(O)c21", "activity change, negative = inhibition": "4.03%"}
{"smiles": "C=C1C(=O)O[C@H]2[C@@H]1CCC(C)=CCC[C@@]1(C)O[C@@H]21", "activity change, negative = inhibition": "7.99%"}
{"smiles": "CON=C(C(=O)N[C@@H]1C(=O)N2C(C(=O)O)=C(Cn3ccc(=N)n3CCO)CS[C@H]12)c1csc(N)n1", "activity change, negative = inhibition": "-1.01%"}
{"smiles": "CC(C)(O)[C@H]1CC[C@@](C)([C@H]2[C@@H](O)C[C@@]3(C)[C@@H]4C[C@H](O[C@@H]5O[C@H](CO)[C@@H](O)[C@H](O)[C@@H]5O)[C@H]5C(C)(C)[C@@H](O[C@@H]6OC[C@@H](O)[C@H](O)[C@@H]6O)CC[C@@]56C[C@@]46CC[C@]23C)O1", "activity change, negative = inhibition": "-13.9%"}
{"smiles": "Cc1cc(C(=O)NOCCO)c(Nc2ccc(I)cc2F)n(C)c1=O", "activity change, negative = inhibition": "-0.225%"}
{"smiles": "CCCCCCCN(CC)CCCC(O)c1ccc(NS(C)(=O)=O)cc1", "note": "(stereo not given)", "Potency": "24.1 µM (active)"}
{"smiles": "CCOC(=O)[C@H](CCc1ccccc1)N[C@@H](C)C(=O)N1[C@@H](C(=O)O)C[C@H]2CCC[C@@H]21", "activity change, negative = inhibition": "-16.8%"}
{"smiles": "COc1cc(OC)cc(-c2ccc3ncc4ccc(=O)n(-c5ccc(N6CCNCC6)c(C(F)(F)F)c5)c4c3c2)c1", "activity change, negative = inhibition": "2.52%"}
{"smiles": "OCC(O)C(O)C(O)CO", "note": "(stereo not given)", "activity change, negative = inhibition": "12.7%"}
{"smiles": "O=c1ccn([C@@H]2O[C@H](CO)[C@H](O)[C@@H]2F)c(=O)[nH]1", "activity change, negative = inhibition": "4.16%"}
{"smiles": "CCC(C)CCCCC(=O)N[C@@H](CCN)C(=O)NC(C(=O)N[C@H](CCN)C(=O)N[C@@H]1CCNC(=O)C([C@@H](C)O)NC(=O)[C@@H](CCN)NC(=O)[C@@H](CCN)NC(=O)[C@@H](CC(C)C)NC(=O)[C@H](Cc2ccccc2)NC(=O)[C@H](CCN)NC1=O)[C@@H](C)O", "note": "(stereo partly drawn) ({Octanoyl(6-Me)}-[Dab][ξThr(3R)][dDab][dDab][Dab]F[dL][dDab][dDab][ξThr(3R)]; lactam 4-C)", "activity change, negative = inhibition": "18.6%"}
{"smiles": "Cn1cnc(=N)c2[nH]cnc21", "activity change, negative = inhibition": "16.9%"}
{"smiles": "Cn1cc(C[C@@H](N)C(=O)O)c2ccccc21", "activity change, negative = inhibition": "3.43% [at 25.8 µM]"}
{"smiles": "NS(=O)(=O)OC[C@@H]1C[C@@H](n2ccc3c(N[C@H]4CCc5ccccc54)ncnc32)C[C@H]1O", "activity change, negative = inhibition": "10.7%"}
{"smiles": "C[N+](C)([O-])CCNc1ccc(NCC[N+](C)(C)[O-])c2c1C(=O)c1c(O)ccc(O)c1C2=O", "activity change, negative = inhibition": "11.9%"}
{"smiles": "Nc1nc(=O)n([C@H]2C[C@H](O)[C@@H](CO)O2)cc1F", "activity change, negative = inhibition": "3.75%"}
